# Data taken from PubChem BioAssay (NCATS).
# Inconclusive results are not listed. Where a call stands in place of a potency, no number is given. The source made the active and inactive calls. The call rests on the fitted dose curve; in most records, active means well fitted inhibition curve with a large enough effect; inconclusive means small, poorly fitted or top-dose-only effect; inactive means no such curve, though single readings can be large or run the other way.
# Assays:
# [1] = system: Zika virus NS2B-NS3 protease (unlinked complex); test: Primary screen GU Rhodamine qHTS for Zika virus inhibitors: Unlinked NS2B-NS3 protease assay (AID 1347159); conditions: Recombinant ZIKV NS2B-NS3 protease, Rhodamine110 substrate fluorescence; series mostly up to 107 µM; further: nearly all actives have a fitted effect of over 60% in size
# Summary of the method: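 Enzyme 25 nM in Tris-HCl pH 8.0 + 0.01% Tween 20; compounds up to 114 microM, 15 min RT dark; + Rhod110 substrate 1.5 microM; read t0 and 15 min; delta fluorescence → % inhibition → 4-parameter Hill fit.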
# [2] = system: Zika virus NS2B-NS3 protease (linked construct); test: Primary screen NINDS Rhodamine qHTS for Zika virus inhibitors (AID 1347160); conditions: purified NS2B-NS3 protease, Rhodamine110 substrate fluorescence; series mostly up to 33.1 µM; further: nearly all actives have a fitted effect of over 55% in size
# Summary of the method: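 Enzyme (25 nM, linked NS2B-NS3) was preincubated 15 min with compound in 10 mM Tris-HCl pH 8.0, 0.01% Tween 20. Rhodamine110 substrate (1.5 microM) was then added and fluorescence read at start and after 15 min.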
# [3] = Confirmatory screen NINDS Rhodamine qHTS for Zika virus inhibitors (AID 1347161); conditions: purified enzyme assay, Rhodamine110 substrate fluorescence, 15 min; series mostly up to 114 µM; further: potency means the concentration at half of the fitted maximal effect; nearly all actives have a fitted effect of over 60% in size
# Summary of the method: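 Kinetic fluorescence (Ex 480 nm, Em 540 nm) over 15 min with 1.5 microM Rhodamine110 peptide and 25 nM linked protease.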
# [4] = system: Zika virus NS2B-NS3 protease (linked construct); test: 384 well plate NINDS Rhodamine confirmatory qHTS for Zika virus inhibitors (AID 1347164); conditions: rhodamine-110 peptide substrate fluorescence; series mostly up to 100 µM;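 further: fluorescence from protease cleavage of Ac-LKRR-rhodamine 110 substrate; potency means the concentration at half of the fitted maximal effect; nearly all actives have a fitted effect of over 65% in size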
# Summary of the method: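 Enzyme (final 5/30/60 nM) + cpd (DMSO), ~15 min; add Ac-LKRR-Rd 10 microM final; 25 min RT, dark; FI ex 485/em 538; normalized to no-enzyme, no-inhibitor ctrls; aprotinin intraplate ctrl.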
smiles,measurement,setting,value
NC1=NC2(c3cc(NC(=O)c4ccc(F)cn4)ccc3F)COCC2CS1 (configuration not stated),Potency,[1],inactive
same,Potency,[2],inactive
O=c1[nH]ccc2nc(-c3ccc(CN4CCC(c5nc(-c6ccccn6)n[nH]5)CC4)cc3)c(-c3ccccc3)cc12,Potency,[2],inactive
O=C(NC1Cc2ccccc2N(C[C@@H](O)CO)C1=O)c1cc2cc(Cl)sc2[nH]1 (some centres not stated),Potency,[1],inactive
same,Potency,[2],inactive
CC(CNS(=O)(=O)C(C)C)c1ccc(-c2ccc(C#N)cc2)cc1 (configuration not stated),Potency,[2],inactive
CC[C@@H](C)[C@H](N)C(=O)N1Cc2ccccc2C1,Potency,[1],inactive
same,Potency,[2],inactive
CC1C2=CC(=O)OC2(O)CC2C1CCC1C(C)(C)CCC(O)C21C (configuration not stated),Potency,[2],inactive
O=C(Cc1ccccc1)OC[C@H]1O[C@H](O[C@H]2O[C@H](CO)[C@@H](O)[C@H](O)[C@H]2O)[C@H](O)[C@@H](O)[C@@H]1O,Potency,[1],inactive
same,Potency,[2],inactive
Cc1ncc(Cl)cc1NCc1ccc(C(=O)NC(CC2CCCC2)C(=O)NC2CC2)s1 (configuration not stated),Potency,[1],inactive
same,Potency,[2],inactive
N#Cc1cccc(-c2c[nH]c3ncnc(N4CCOCC4)c23)c1,Potency,[1],inactive
same,Potency,[2],inactive
Cc1ccc(COC(=O)N2CC[C@@H](CNc3ncccn3)[C@@H](F)C2)cc1,Potency,[1],inactive
same,Potency,[2],inactive
Fc1ccc(-c2c3cccc(C(F)(F)F)c3nn2Cc2ccc(F)cc2Cl)cc1,Potency,[1],inactive
same,Potency,[2],inactive
CC1=C[C@H]2[C@@H](CC1=O)[C@H](C)C[C@H](O)[C@H]2C(C)C,Potency,[2],inactive
Cc1ccc2nc(NC(=O)CSc3nc4c(c(=O)n3-c3ccc(F)cc3)SCC4)sc2c1,Potency,[2],inactive
C=C1CC2C3(C)C=CC(=O)OC(C)(C)C3CC(OC(C)=O)C2(C)C2C(=O)OC(C)C(=O)C12C (configuration not stated),Potency,[1],inactive
same,Potency,[2],inactive
CCN(CCN(C)C)C(=O)CNCc1cc(C(N)=O)ccn1,Potency,[1],inactive
same,Potency,[2],inactive
CC1(C)CCC[C@]2(C)C1CC=C(CO)[C@H]2CC/C(=C/CO)CO (some centres not stated),Potency,[2],inactive
CC1(C)CC[C@]2(C(=O)O)CC[C@]3(C)C(=CCC4[C@@]5(C)CC[C@H](O[C@@H]6O[C@H](C(=O)O)[C@@H](O)[C@H](O)[C@H]6O)C(C)(C)C5CC[C@]43C)C2C1 (some centres not stated),Potency,[2],inactive
same,Potency,[3],6.55 µM (active)
same,Potency,[4],2.24 µM (active)
CC(=O)OCC1=CCC2C(C)(C)CCCC2(C)C12CCC(C)(CC(=O)O)O2 (configuration not stated),Potency,[2],inactive
COc1ccccc1N1CCN(CCCCNC(=O)c2ccc(-c3cscn3)cc2)CC1,Potency,[1],inactive
same,Potency,[2],inactive
